# Test results published in PubChem BioAssay (NCI).
# Compounds without any hit were thinned out: in the full panel of roughly 83,000, 20% have a hit.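 In brief: 96-well plates, 48 h treatment, single concentration, percent growth endpoint.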 Unmarked numbers belong to inactive results. The source made the active and inactive calls. How the source made its calls: active means growth percent below 10; inactive means the rest.
# Tested on: MDA-MB-468 breast
# Assay: NCI-60 one-dose screen, 48 h (100 = growth as untreated, 0 = no growth, -100 = all killed)
# Details: 10 µM unless noted
row,SMILES,growth
1,CCOC(=O)C1CSC(C)(C(=O)OCC)N1 (centres undefined),105%
2,CCN(CC)CCC(CNc1ccnc2cc(Cl)ccc12)c1ccccc1 (centres undefined),-35.6% (active)
3,COc1ccc(-c2cc(C(=O)Nc3ccc(C)cc3)nc3[nH]c(=O)sc23)cc1,66.6%
4,C[n+]1c(/C=C/c2c[nH]c3ccccc23)ccc2ccccc21,23%
5,CN(C)CCN(C)CC(C)(C)C(=O)/C=C/c1ccc(Cl)c(Cl)c1,-83.6% [100 µM] (active)
6,NC(N)=Nc1cc2ccccc2c2ccccc12,54.4%
7,O=C1NCc2ccc3c(-c4cccc(Cl)c4)c[nH]c3c21,26.5%
8,CN1C(=O)NC(c2ccc3c(c2)OCO3)C=C1c1ccccc1 (centres undefined),98.2%
9,O=C1c2ccccc2C(=O)c2c(Nc3ccc(CCO)cc3)ccc(O)c21,38%
